Laboratory results from the supplement of paper PMC4206461.

Test system: Pseudomonas aeruginosa PA14 dppA1-A5 penta mutant + pBBR5.DppA1 (PA14_58350)
Assay: respiration area under curve with compound as sole nitrogen source, 24 h (OmniLog AUC (arbitrary units)); higher = more respiration / better utilisation as nitrogen source, active = 2000 or more
Description: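 Biolog Phenotype MicroArray plates PM6-PM8: each di/tripeptide is the sole nitrogen source. Tetrazolium reduction was read in the OmniLog for 24 h at 37°C and summarised as area under the respiration curve (arbitrary units). Values below 2000 count as no respiration. Strain is the SBP penta mutant complemented with DppA1 on a plasmid under its native promoter. Lys/His/Cys peptides are excluded.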

Compound	respiration area under curve
CC(NC(=O)C(N)CC(=O)O)C(=O)O (stereo not given) (plate: PM8)	6890 (active)
CC(C)CC(N)C(=O)NC(Cc1c[nH]c2ccccc12)C(=O)O (stereo not given) (plate: PM7)	8370 (active)
N[C@@H](Cc1ccc(O)cc1)C(=O)N[C@@H](Cc1ccc(O)cc1)C(=O)O (plate: PM7)	6170 (active)
C[C@H](N)C(=O)N[C@@H](C)C(=O)N[C@@H](C)C(=O)O (plate: PM8)	8340 (active)
N[C@@H](CCC(=O)O)C(=O)N[C@@H](Cc1c[nH]c2ccccc12)C(=O)O (plate: PM6)	1820 (inactive)
C[C@H](N)C(=O)N[C@@H](CCC(=O)O)C(=O)O (plate: PM6)	6760 (active)
CC[C@H](C)[C@H](NC(=O)[C@@H](N)Cc1ccc(O)cc1)C(=O)O (plate: PM8)	6990 (active)
CC(C)C[C@H](N)C(=O)N[C@@H](Cc1ccccc1)C(=O)O (plate: PM6)	4550 (active)
CC(C)C[C@H](NC(=O)[C@@H](N)CCCN=C(N)N)C(=O)O (plate: PM6)	7900 (active)
NC(N)=NCCC[C@H](N)C(=O)N[C@@H](CCC(=O)O)C(=O)O (plate: PM6)	8440 (active)
N[C@@H](CC(=O)O)C(=O)N[C@@H](CC(=O)O)C(=O)O (plate: PM6)	197 (inactive)
CC[C@H](C)[C@H](N)C(=O)N[C@@H](CC(C)C)C(=O)O (plate: PM8)	4900 (active)
NC(=O)C[C@H](NC(=O)[C@@H]1CCCN1)C(=O)O (plate: PM8)	11600 (active)
O=C(O)[C@@H]1C[C@@H](O)CN1C(=O)[C@@H]1CCCN1 (plate: PM7)	0 (inactive)
NC(=O)CC[C@H](NC(=O)[C@@H](N)Cc1ccc(O)cc1)C(=O)O (plate: PM7)	12100 (active)
N[C@@H](Cc1ccccc1)C(=O)N[C@@H](Cc1ccc(O)cc1)C(=O)O (plate: PM8)	2050 (active)
C[C@@H](O)[C@H](N)C(=O)N[C@@H](CO)C(=O)O (plate: PM8)	5330 (active)
CC(C)[C@H](NC(=O)[C@@H](N)CCC(=O)O)C(=O)O (plate: PM6)	2600 (active)
CSCC[C@H](NC(=O)[C@H](C)N)C(=O)O (plate: PM8)	6710 (active)
C[C@H](NC(=O)[C@@H]1CCCN1)C(=O)O (plate: PM7)	6110 (active)

Compound	respiration area under curve
C[C@@H](O)[C@H](N)C(=O)N[C@@H](Cc1ccccc1)C(=O)O (plate: PM8)	6440 (active)
NCC(=O)N[C@@H](CCCN=C(N)N)C(=O)O (plate: PM6)	7640 (active)
NCC(=O)NCC(=O)N[C@@H](Cc1ccccc1)C(=O)O (plate: PM8)	3750 (active)
CC(C)[C@H](NC(=O)[C@@H](N)Cc1ccccc1)C(=O)O (plate: PM8)	5720 (active)
C[C@H](NC(=O)[C@@H](N)Cc1ccc(O)cc1)C(=O)O (plate: PM7)	10300 (active)
CC(C)[C@H](N)C(=O)N1CCC[C@H]1C(=O)O (plate: PM8)	10300 (active)
CC[C@H](C)[C@H](N)C(=O)N[C@H](C(=O)O)[C@@H](C)CC (plate: PM6)	1010 (inactive)
O=C(O)CNC(=O)[C@@H]1CCCN1 (plate: PM7)	6590 (active)
CC(C)C(N)C(=O)NC(CO)C(=O)O (stereo not given) (plate: PM8)	6900 (active)
C[C@@H](O)[C@H](N)C(=O)N[C@@H](CCC(N)=O)C(=O)O (plate: PM8)	10400 (active)
CC(C)C[C@@H](N)C(=O)N[C@H](CC(C)C)C(=O)O (plate: PM8)	0 (inactive)
N[C@@H](CO)C(=O)N[C@@H](CC(=O)O)C(=O)O (plate: PM8)	2890 (active)
N[C@@H](Cc1ccc(O)cc1)C(=O)N[C@@H](CCC(=O)O)C(=O)O (plate: PM7)	4690 (active)
CSCC[C@H](N)C(=O)N[C@@H](Cc1ccc(O)cc1)C(=O)O (plate: PM8)	780 (inactive)
N[C@@H](CCC(=O)O)C(=O)N[C@@H](CCC(=O)O)C(=O)O (plate: PM6)	263 (inactive)
N[C@@H](Cc1ccc(O)cc1)C(=O)N[C@@H](Cc1ccccc1)C(=O)O (plate: PM7)	6470 (active)
CSCC[C@H](N)C(=O)N[C@@H](Cc1ccccc1)C(=O)O (plate: PM7)	680 (inactive)
CSCC[C@H](N)C(=O)NCC(=O)O (plate: PM7)	3910 (active)
N[C@@H](CC(=O)O)C(=O)N[C@@H](CCC(=O)O)C(=O)O (plate: PM6)	437 (inactive)
N[C@@H](CC(=O)O)C(=O)NCC(=O)O (plate: PM8)	2620 (active)
